# Results reported in publication PMC4336329 (PLoS ONE, 2015).
# Out of some 310,000 compounds screened, about 14,000 (4.5%) showed an effect of 50% or more. The effect is printed as a negative number. The sample holds strong results, similar compounds and a random draw of the others, so the mix is not that of the screen.
# Biological target: human ether-à-go-go-related gene (hERG) potassium channel (human, UniProt Q12809)
# Test: primary screen, population patch clamp on CHO cells stably expressing hERG; higher = less effect of the substance
# 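Note: peak tail current of the secondary pulse compared with the same well before compound.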
# Sequence of human ether-à-go-go-related gene (hERG) potassium channel (Q12809 whole entry, looked up): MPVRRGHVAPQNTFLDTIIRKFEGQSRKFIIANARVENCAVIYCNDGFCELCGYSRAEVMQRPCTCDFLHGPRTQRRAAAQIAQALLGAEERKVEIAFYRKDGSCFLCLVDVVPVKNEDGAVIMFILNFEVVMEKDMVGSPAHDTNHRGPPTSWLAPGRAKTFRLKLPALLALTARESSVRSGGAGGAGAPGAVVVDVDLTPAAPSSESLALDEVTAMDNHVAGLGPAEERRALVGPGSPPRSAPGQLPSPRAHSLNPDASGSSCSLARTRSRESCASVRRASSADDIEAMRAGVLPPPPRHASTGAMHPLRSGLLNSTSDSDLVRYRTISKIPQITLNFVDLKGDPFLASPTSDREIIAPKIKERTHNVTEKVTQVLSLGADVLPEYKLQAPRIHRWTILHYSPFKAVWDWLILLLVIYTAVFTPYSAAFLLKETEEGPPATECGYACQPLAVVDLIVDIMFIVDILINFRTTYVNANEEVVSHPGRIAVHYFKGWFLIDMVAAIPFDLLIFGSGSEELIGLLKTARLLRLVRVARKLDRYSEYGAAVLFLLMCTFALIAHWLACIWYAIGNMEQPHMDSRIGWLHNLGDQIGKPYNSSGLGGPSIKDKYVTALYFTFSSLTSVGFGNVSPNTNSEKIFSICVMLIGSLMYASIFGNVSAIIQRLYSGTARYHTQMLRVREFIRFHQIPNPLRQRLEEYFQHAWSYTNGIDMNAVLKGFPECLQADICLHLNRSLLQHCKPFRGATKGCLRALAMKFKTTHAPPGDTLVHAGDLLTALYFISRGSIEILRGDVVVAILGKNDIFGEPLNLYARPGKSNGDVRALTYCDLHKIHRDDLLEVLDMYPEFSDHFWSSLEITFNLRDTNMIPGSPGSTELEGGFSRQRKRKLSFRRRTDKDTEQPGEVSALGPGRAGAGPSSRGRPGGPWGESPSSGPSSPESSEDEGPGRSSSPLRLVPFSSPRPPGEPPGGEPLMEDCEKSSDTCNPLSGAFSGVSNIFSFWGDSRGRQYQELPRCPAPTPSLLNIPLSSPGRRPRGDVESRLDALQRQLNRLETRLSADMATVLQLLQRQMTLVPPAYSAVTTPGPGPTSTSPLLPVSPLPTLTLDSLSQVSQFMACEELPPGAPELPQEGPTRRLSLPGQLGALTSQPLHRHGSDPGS
row,SMILES,"hERG current change (%, negative = inhibition) at 10uM [%]"
1,COc1ccccc1N1CCN(C2CC(=O)N(c3ccccc3)C2=O)CC1 (centres unmarked),24.1
2,COCCSc1ccccc1C(=O)Nc1ccc([N+](=O)[O-])cc1OC,-39.9
3,CCOc1ccc(CN2CCN(Cc3cccn3-c3ncccn3)CC2CCO)cc1 (centres unmarked),-78.3
4,COc1ccc(OCCn2ccnc2)cc1,12.4
5,CC(=O)CCc1ccc(Oc2nc(-c3cccnc3)nc3ccccc23)cc1,5.75
6,CC(=O)c1ccc(NS(=O)(=O)c2ccc3c(c2)CCC(=O)N3)cc1,8.49
7,Cc1ccc(N=C(N(C)C)P(=O)(N(C)C)N(C)C)cc1,17.4
8,c1ccc(-c2cn(C[C@H]3CC[C@H](Cn4cc(-c5ccccn5)nn4)O3)nn2)nc1,-9.3
9,O=S(=O)(Nc1ccc(Br)cc1)c1cccc2nonc12,5.71
10,CCN1CCSc2ccc(C(=O)Nc3ccc(NC(C)=O)cc3)cc21,1.22
11,Cc1ccccc1Oc1cc(-n2ncc(Cl)c(Cl)c2=O)ncn1,6.67
12,Cc1n[nH]c(C)c1S(=O)(=O)N1CCCC(C(=O)NCC2COc3ccccc3O2)C1 (centres unmarked),0.365
13,O=C(N/N=C/c1ccc(COc2ccc(Br)cc2)o1)c1ccco1,2.73
14,Cc1ccc(C(=O)N/C(=C/c2cccc([N+](=O)[O-])c2)C(=O)NC(C)C)cc1,-51.8
15,Clc1cccc(C2Nc3cccc4cccc(c34)N2)c1Cl,16.2
16,CCC(C)CCN1C(N(C)C)=NC[C@@H]1CC(C)C (some centres unmarked),-11
17,NNC(=O)c1sccc1OCc1ccc(Cl)cc1Cl,-18.5
18,CCN(CC)CC(=O)NN=C(c1ccccc1)c1ccccc1,-77.6
19,Cc1ccc(CNC(=O)CCCNC(=O)c2ccc(Cl)cc2)n1C,2.05
20,O=C(Nc1cccc(C(F)(F)F)c1)NC1CCCCC1,-3.18
21,O=C(CCN1C(=O)c2ccccc2C1=O)N1CCN(C(=O)c2ccccc2)CC1,0.00878
22,COc1ccc(OCC(=O)Nc2ccncc2)cc1,-17.3
23,CCCCC1(C)NC(=S)N2N1C(=S)NC2(C)CCCC (centres unmarked),15.1
24,CC(C)Cn1c(CN2CCN(C(=O)c3ccco3)CC2)nc2c1c(=O)n(C)c(=O)n2C,-12.2
25,Br.O=C(CN1C2=NCCCN2c2ccccc21)c1ccc(Br)s1,-67.2
26,CCC(=O)Nc1ccc(NC(=O)c2cc3ccccc3o2)cc1,-2.45
27,O=C(N/N=C/c1ccc(-c2cccc([N+](=O)[O-])c2)o1)c1ccc([N+](=O)[O-])cc1,-40

row,SMILES,"hERG current change (%, negative = inhibition) at 10uM [%]"
1,O=C1CCCC2=C1C(c1ccc(O)c(Br)c1)C1=C(CCCC1=O)N2c1ccccc1,-33
2,CSc1nnc(-c2sc3cc(Cl)ccc3c2Cl)n1C,0.137
3,COc1ccc(NC(=O)CN2C(=O)NC3(CCCC3)C2=O)cc1,13.7
4,c1cc(-c2cn(C[C@H]3CC[C@@H]([C@@H]4CC[C@H](Cn5cc(-c6ccsc6)nn5)O4)O3)nn2)cs1,-75.5
5,CN1CCN(C(=O)c2ccc(CS(=O)Cc3ccc(Cl)cc3)o2)CC1 (centres unmarked),13.1
6,O=C(CCN1CCCCC1)NCC(=O)Nc1ccc(Br)cc1C(=O)c1ccccc1,-77.6
7,CC(Cc1ccsc1)NCc1cn[nH]c1-c1ccc(F)cc1F (centres unmarked),-66.3
8,CCOC(=O)c1c(N)sc(C(O)(C(F)(F)F)C(F)(F)F)c1-c1ccc(Cl)cc1,-4.79
9,O=C(Nc1nnc(-c2ccc(Br)cc2)o1)c1cccc(N2C(=O)CCC2=O)c1,13.4
10,CCN(CC)S(=O)(=O)c1ccc(N2CCN(c3ccccc3O)CC2)nc1,-52.8
11,Cc1ccc(NC2=NCC(=O)N2C2CCCC2)cc1.Cl,14.7
12,COCCn1c(-c2ccco2)csc1=Nc1cccnc1.Cl,-3.9
13,CCN(CC)CCNC(=O)c1ccc(NC(=O)c2cc(-c3ccco3)nc3ccccc23)cc1,-30.2
14,CC(=O)N/C(=C\c1ccccc1)C(=O)OCC(=O)N(CC(C)C)c1c(N)n(Cc2ccccc2)c(=O)[nH]c1=O,6.75
15,CN(C)C(CNC(C(=O)Nc1ccc(F)cc1)c1ccccc1)c1ccccc1 (centres unmarked),-70.6
16,CN(CC(=O)Nc1c(Cl)cccc1Cl)C(=O)C1CCN(C(=O)Nc2ccccc2)CC1,11.5
17,Cc1ccc2c(c1)CCCN2N=O,0.938
18,CCN1CCN(C(C)CCc2ccccc2)CC1 (centres unmarked),-17.7
19,CCOc1ccc(Oc2ccc(S(=O)(=O)N3CCOCC3)cc2NC(=O)C2=COCCO2)cc1,-41.9
20,COC(=O)C1C(O)=C(C=Nc2cccc3ccccc23)C(=O)CC1(C)C (centres unmarked),-2.34
21,COc1ccc(NC(=O)CCCn2c(=O)oc3ccccc32)cc1Cl,-12.9
22,Cc1ccc(C(=O)/C=C/Nc2ccccn2)cc1,-1.05
23,CC1(C)CC(NC(=O)C(F)(F)F)CC(C)(C)N1OC(=O)c1ccco1,1.13
24,CN1CCN(CC(=O)Nc2c(C(=O)C3CC3)oc3ccccc23)CC1,-52.4
25,O=C(N/N=C/c1ccc(Cl)c([N+](=O)[O-])c1)c1cc(-c2ccccc2)nc2ccccc12,17.1
26,C=CCn1c(=N)n(CC(=O)c2ccc(Br)cc2)c2ccccc21,-43.5
